Experimental data from the supplement of paper PMC4723716.

Tested on: Plasmodium falciparum NF54 gametocytes
Test: viability index relative to DMSO control (fraction); higher = less gametocyte killing
Details: 12.5 µM, incubation time: 72 h
Method in brief: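 The viability index was calculated as the gametocyte particle count over the plate mean of solvent-only wells. For this, P. falciparum NF54 gametocytes of every stage (I–V) were held with compound at 12.5 µM for 72 hr at 37°C under low oxygen in 384-well plates. MitoTracker Red CMXRos staining for 20 min was followed by transfer of 5 µl into 40 µl of 500 nM dye in serum-free medium, with three fields imaged after 30 min.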

[1] = gametocyte stage: Stage I viability index
[2] = gametocyte stage: Stage II viability index
[3] = gametocyte stage: Stage III viability index
[4] = gametocyte stage: Stage IV viability index
[5] = gametocyte stage: Stage V viability index

Row | Compound | viability index [1] | viability index [2] | viability index [3] | viability index [4] | viability index [5]
1 | Oc1ccc2ccccc2c1CNc1nc2ccccc2[nH]1 | 0.0376 | 0.182 | 0.512 | 0.462 | 0.273
2 | COc1ccc(C(=O)NC(c2ccccc2Cl)c2cc(Cl)c3cccnc3c2O)cc1 (stereo not given) | 0.11 | 0.0824 | 0.167 | 0.241 | 0.221
3 | CCCN(CCC)CC(O)COc1ccccc1C(=O)Nc1ccccc1 (stereo not given) | 0.0829 | 0.175 | 0.46 | 0.593 | 0.516
4 | CCCCCCc1cc2cc(-c3nc4ccccc4[nH]3)c(=Nc3ccccc3C)oc2cc1O | 0.0472 | 0.138 | 0.501 | 0.601 | 0.506
5 | Fc1ccc2[nH]c3c(NCCCN4CCOCC4)ncnc3c2c1 | 0.053 | 0.564 | 0.873 | 0.866 | 0.78
6 | COc1ccc2sc(N(Cc3cccnc3)C(=O)c3ccc(C#N)cc3)nc2c1 | 1.05 | 0.773 | 0.995 | 0.934 | 1.16
7 | CCOc1cc(Cl)c(C(C)NC(=O)c2cccc(OC)c2)cc1OCC (stereo not given) | 0.0343 | 0.121 | 0.143 | 0.298 | 0.231
8 | c1ccc(-c2ccc(-c3nc4ccccc4[nH]3)cc2)cc1 | 0.527 | 0.768 | 0.867 | 0.784 | 0.967
9 | COc1ccc(C2Sc3ccccc3N=C3C2=C(O)c2ccccc23)cc1 (stereo not given) | 0.64 | 0.882 | 0.967 | 1.08 | 0.956
10 | CC(C)(C)CC(C)(C)NCC(O)COc1ccc(Cl)cc1Cl (stereo not given) | 0.0309 | 0.0309 | 0.0665 | 0.188 | 0.11
11 | COc1ccc2nc(C)cc(Nc3ccccc3O)c2c1 | 0.139 | 0.625 | 1.04 | 1.09 | 0.912
12 | O=C(NCc1ccco1)C1CCN(S(=O)(=O)c2ccc(Br)cc2)CC1 | 0.938 | 0.983 | 0.99 | 0.824 | 0.945
13 | O=C(CCl)NCCOc1ccc(Cl)cc1Cl | 0.732 | 0.629 | 0.813 | 0.769 | 0.675
14 | CSC1=NC(=Nc2c(C)cccc2C)C2(CCC(C(C)(C)C)CC2)N1c1ccc(Cl)cc1 (stereo not given) | 0.646 | 0.816 | 0.928 | 0.994 | 0.835
15 | O=C(CCc1ccccc1)c1ccccc1OCC(O)CN1CCCCC1 (stereo not given) | 0.00787 | 0.0616 | 0.36 | 0.465 | 0.39
16 | COc1cc(C(=O)ON=C(N)Cc2cccc3ccccc23)cc(OC)c1OC | 0.0175 | 0.0391 | 0.157 | 0.12 | 0.0909
17 | Cc1ccc(F)cc1NC(=O)c1cc(Cl)ccc1Nc1ccccc1 | 0.441 | 0.395 | 0.332 | 0.522 | 0.753
18 | OC(CNCC1CCCO1)Cn1c2ccc(Cl)cc2c2cc(Cl)ccc21 (stereo not given) | 0.0685 | 0.0647 | 0.468 | 0.65 | 0.56
19 | CCCCCCn1c(=N)n(CC(O)COc2cccc(C)c2)c2ccccc21 (stereo not given) | 0.0787 | 0.0425 | 0.0828 | 0.149 | 0.0779
20 | CC(=O)c1sc(NC(=O)Nc2ccc(C)cc2C)nc1C | 0.271 | 0.455 | 0.673 | 0.801 | 0.714

Row | Compound | viability index [1] | viability index [2] | viability index [3] | viability index [4] | viability index [5]
21 | O=C1C2=C(Nc3ccccc3SC2c2ccccc2)c2ccccc21 (stereo not given) | 0.678 | 0.794 | 0.742 | 0.623 | 0.662
22 | COc1cc2c3cc1Oc1c(OC)c(OC)cc4c1C(Cc1ccc(O)c(c1)Oc1ccc(cc1)CC3N(C)CC2)N(C)CC4 (stereo not given) | 0.25 | 0.465 | 0.592 | 0.528 | 0.468
23 | OC(CNCc1ccccc1)Cn1c2ccccc2c2ccccc21 (stereo not given) | 0.0629 | 0.0658 | 0.172 | 0.342 | 0.26
24 | COC(=O)c1ccc(C2C3=C(O)CC(c4ccc(F)cc4)CC3=Nc3ccccc3N2C(=O)c2ccccc2)cc1 (stereo not given) | 0.00524 | 0.005 | 0.0149 | 0 | 0
25 | Oc1ccc(-c2nc(-c3ccc4oc5ccc(-c6[nH]c(-c7ccc(O)cc7)nc6-c6ccccc6)cc5c4c3)c(-c3ccccc3)[nH]2)cc1 | 0.000874 | 0 | 0 | 0 | 0.013
26 | Cc1ccc(-c2cc3c(nn2)-c2ccccc2C3=O)cc1 | 0.61 | 0.871 | 0.74 | 0.897 | 1.05
27 | CCn1c2c(c(=N)c3c1CCC3)CCCC2 | 0.441 | 0.795 | 0.957 | 0.962 | 0.701
28 | O=c1nc(C=Cc2ccc(Cl)cc2)oc2ccccc12 | 0.874 | 1.01 | 1 | 0.866 | 0.989
29 | COc1ccc2c(c1OC)C(=O)N1c3ccccc3N=C(c3ccc(C)cc3)CC21 (stereo not given) | 0.899 | 0.674 | 0.951 | 0.94 | 0.987
30 | CCOC(=O)c1cnc2ccc(OC)cc2c1Nc1ccc(N2CCN(C)CC2)cc1 | 0.0953 | 0.479 | 0.931 | 0.842 | 0.779
31 | COc1ccc(-c2nc3cc(Cc4ccc5[nH]c(-c6ccc(OC)cc6)nc5c4)ccc3[nH]2)cc1 | 0.0276 | 0.441 | 0.864 | 0.809 | 0.538
32 | CCCCCn1c(=N)n(CC(O)COc2cccc(C)c2)c2ccccc21 (stereo not given) | 0.0988 | 0.0949 | 0.32 | 0.459 | 0.221
33 | Clc1ccc2c(N3CCCC3)ccnc2c1 | 0.241 | 0.491 | 0.915 | 0.93 | 1.14
34 | CCn1c(CN2CCN(Cc3ccccc3)CC2)nc2cc(NC(=O)c3cccs3)ccc21 | 0.701 | 0.837 | 0.924 | 0.967 | 1.05
35 | COc1ccccc1N1CCN(C(CNS(=O)(=O)c2ccc(Cl)cc2)c2cccnc2)CC1 (stereo not given) | 0.188 | 0.564 | 1.04 | 0.815 | 0.912
36 | CCN1CCN(c2c(C(=O)c3ccccc3)cnc3cc(OC)c(OC)cc23)CC1 | 1.03 | 0.988 | 1.22 | 1 | 0.909
37 | COc1cccc(C(=O)NC(c2ccc(C)cc2)c2cc(Cl)c3cccnc3c2O)c1 (stereo not given) | 0.116 | 0.0583 | 0.0814 | 0.247 | 0.039
38 | COc1ccc(-c2cc3c(SCC(=O)Nc4cc(C(F)(F)F)ccc4Cl)nccn3n2)cc1 | 1.04 | 0.886 | 1.06 | 0.924 | 1.05
39 | O=C1CC(O)(C(F)(F)C(F)(F)F)Oc2ccccc21 (stereo not given) | 1.22 | 0.957 | 1.2 | 1.19 | 0.813
40 | COc1cc(SC)ccc1C(=O)N1CCCC(C)C1 (stereo not given) | 0.982 | 0.96 | 1.17 | 1.16 | 1.18

Row | Compound | viability index [1] | viability index [2] | viability index [3] | viability index [4] | viability index [5]
41 | N=c1n(CCN2CCCCC2)c2ccccc2n1CC(=O)c1ccc(Cl)c(Cl)c1 | 0.115 | 0.281 | 0.848 | 0.886 | 0.753
42 | CC(C)(C)c1ccc(C(=O)Nc2c3c(nn2-c2cccc(Cl)c2)CSC3)cc1 | 0.469 | 0.508 | 0.825 | 0.747 | 0.701
43 | Cc1ccc2nc(C)cc(Nc3cccc(C(F)(F)F)c3)c2c1 | 0.325 | 0.504 | 0.803 | 0.829 | 0.857
44 | CCCCC(O)(c1ccc(Cl)cc1)C(CN1CCOCC1)c1ccc(Cl)cc1 (stereo not given) | 0.941 | 0.896 | 0.871 | 0.763 | 0.701
45 | COc1ccc(-c2cc(=O)oc3c4c(ccc23)OCN(Cc2ccc(F)cc2)C4)cc1 | 0.0192 | 0.0833 | 0.406 | 0.516 | 0.545
46 | CCOc1ccc2c(c1)CN(Cc1ccc(Cl)cc1)CO2 | 0.0612 | 0.129 | 0.452 | 0.592 | 0.468
47 | CCOc1cc(Br)c(C(C)NC(=O)c2cccc(OC)c2)cc1OCC (stereo not given) | 0.465 | 0.412 | 0.58 | 0.748 | 0.648
48 | CN1CCN(c2ncnc3c2[nH]c2ccc(Cl)cc23)CC1 | 0.263 | 0.577 | 0.92 | 1.04 | 0.935
49 | COc1cc2cc(C(=O)Nc3ccccc3)c(N)nc2cc1OC | 0.0265 | 0.434 | 0.727 | 0.86 | 0.758
50 | CC(C)OCc1cc(CN2CCN(c3cccc(Cl)c3)CC2)c(O)c2ncccc12 | 0.00331 | 0.0328 | 0.0297 | 0.0243 | 0.011
51 | Cc1ccc(S(=O)(=O)c2c(COC(=O)c3cccc(C)c3)c(-c3ccccc3)nn2C)cc1 | 0.982 | 0.881 | 0.943 | 0.769 | 0.922
52 | CC(C)CCNCC(O)Cn1c2ccccc2c2ccccc21 (stereo not given) | 0.0507 | 0.0691 | 0.0706 | 0.193 | 0.0779
53 | Cc1cc(NC(=O)c2cccc(C(F)(F)F)c2)n(-c2nc(-c3ccc4c(c3)OCO4)cs2)n1 | 1.26 | 0.943 | 1.1 | 0.951 | 0.956
54 | CCCCOc1ccc(C(=O)Nc2cc(C)on2)cc1 | 1.02 | 0.815 | 0.973 | 0.942 | 0.78
55 | Cc1cc(Nc2ccc(OCc3ccccc3)cc2)nc2cc(O)ccc12 | 0.332 | 0.199 | 0.468 | 0.487 | 0.481
56 | O=C(NC1CCCCC1)C(c1cccs1)N(CCc1ccccc1)C(=O)c1ccco1 (stereo not given) | 0.98 | 0.838 | 1 | 1.04 | 0.961
57 | COc1ccc(C(O)(CCC(C)C)C(CN2CCOCC2)c2ccc(Cl)cc2)cc1 (stereo not given) | 1.2 | 0.843 | 1.12 | 1 | 0.922
58 | CCCCNc1nc(NC(C)(C)C)nc(NC(C)(C)C)n1 | 0.0157 | 0.0425 | 0.223 | 0.117 | 0.0649
59 | COc1cc(C(=O)Nc2ccc(-c3nc4ccccc4[nH]3)cc2)cc(OC)c1OC | 0.0918 | 0.595 | 1.01 | 0.968 | 0.701
60 | CC(=O)NCCc1nc2ccccc2n1Cc1ccc(C(C)C)cc1 | 0.788 | 0.671 | 0.883 | 0.891 | 0.813
